CYP2C9 act = activators of human CYP2C9; P11712; recombinant CYP2C9, luciferin-H conversion, luminescence; hits give high values; factor 1 = untreated enzyme, 0 = blocked; activation factor at 5 µM; hit rate 1.4% among 96,000;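 active = activation factor of 2 or more for CYP2C9 at a 5 µM dose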
CYP2C19 inhib = human CYP2C19 inhibition; CYP2C19 Supersomes, luciferin-H EGE luminescence, 30 min; inhibition, % at 5 µM; hit rate 21% among 96,000; AID 778;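 active = CYP2C19 inhibition above a set limit at 5 µM in the primary screen, cut at about 50% in these data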
Pyk2 oligo antag = antagonists of human Pyk2 oligomerization | AID 1347419 | Q14289 | Q293 cells, Pyk2 FERM NanoBiT luminescence; hits give low values | hit rate 0.83% among 99,000 | z-score (the deposit names both 25 µM and 10 µM);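 active = Z-score of -3 or lower, scaled per plate to the spread of control and sample wells; inactive = z-score above -3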;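 note: negative z-score means lost luminescence so less FERM oligomerization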
CYP2C19 activ = cytochrome P450 2C19 (human) activation. P33261. recombinant CYP2C19, luciferin-H EGE luminescence; hits give high values; 0 = fully inhibited enzyme, 1 = untreated enzyme. activation factor at 5 µM. 96,000 tested, under 10 active. AID 1025;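 active = activation factor of at least 2 at 5 µM in the primary screen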
Cav3 T inh = blocks human Cav3.2 T-type calcium channel; hit rate 4% among 100,000; AID 449739; Cav3.2-expressing cells, Fluo-4 calcium fluorescence FDSS; hits give low values; B-score at 10 µM; O95180;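 active = single-dose well whose peak fluorescence ratio is a statistical outlier from its plate by either plate-standardised score or position-corrected B-score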
CYP2C9 inhib = inhibitors of human CYP2C9; P11712; CYP2C9 Supersomes, luciferin-H conversion, luminescence; inhibition, % at 5 µM; hit rate 20% among 96,000; AID 777;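 active = blocking of liver enzyme CYP2C9 beyond about 50% at 5 µM, limit read from the data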
Each line names hits and unclear results; the compound was inactive in the other large screens. Sampled rows, rich in hits. Any-hit rate of the full collection: about 27%.

Fc1ccccc1N1CCN(Cc2ccc3c(c2)OCO3)CC1	none
CC1=NN(c2ccccc2)C(=O)C1/C=C1\C(=O)NC(=O)N(c2ccc(C)c(C)c2)C1=O (stereo not drawn)	CYP2C9 inhib 68 (no result: Cav3 T inh)
CC(=O)N1N=C2C3CCN(CC3)C2C1c1ccccc1 (stereo not drawn)	Cav3 T inh -3.88
O=C(c1cc(-c2ccccc2)nc2ccccc12)N1CCC2(CC1)OCCO2	CYP2C19 inhib 56.6
COc1ccccc1N1CCN(Cc2ccc(Cl)cc2Cl)CC1	CYP2C19 inhib 56.1
Cc1cc(NCCN)nc2ccccc12	none (no result: Cav3 T inh)
CCOC(=O)c1[nH]c(C)c(C(=O)N2CCC3(CC2)OCCO3)c1C	none
CCN1CCN(Cc2nnnn2C(C)(C)C)CC1	none (no result: Pyk2 oligo antag)
O=c1c(C=NCCN2CCNCC2)c(O)n(C2CCCCC2)c(=O)n1C1CCCCC1	none
COC(=O)C1=C(c2cccc(OC)c2OC)C[C@@H]2CC[C@H]1N2C(=O)N1CCCC1	none (no result: CYP2C9 act, CYP2C19 inhib, Pyk2 oligo antag, CYP2C19 activ, CYP2C9 inhib)
CC(C)(O)[C@H]1O[C@H]2CC[C@@]3(C)[C@@](O)(CC[C@H]4Cc5c([nH]c6ccccc56)[C@@]43C)C2=CC1=O	none (no result: CYP2C9 act, CYP2C19 inhib, Pyk2 oligo antag, CYP2C19 activ, CYP2C9 inhib)
O=C(COc1ccccc1)N1CCN(Cc2c[nH]c3ccccc23)CC1	none
CCC(C)C1NC(=O)C(C(C)=O)=C1O (stereo not drawn)	none (no result: CYP2C9 act, CYP2C19 inhib, Pyk2 oligo antag, CYP2C19 activ, CYP2C9 inhib)
C/C=C(\C)C(=O)OC1C(C)=C2C(C1OC(=O)CCCCC)C(C)(OC(C)=O)CC(OC(=O)CCC)C1(O)C2OC(=O)C1(C)O (stereo not drawn)	Cav3 T inh 4.3 (no result: CYP2C9 act, CYP2C19 inhib, Pyk2 oligo antag, CYP2C19 activ, CYP2C9 inhib)
NC(=O)CN1C2CCC1CC(NC(=O)C1CC1)C2 (stereo not drawn)	none
CCC(C)(C)n1nnnc1CN1CCC(n2c(C)nc3cc(C(F)(F)F)ccc32)CC1	Cav3 T inh 4.03 (no result: CYP2C9 act, CYP2C19 inhib, CYP2C19 activ, CYP2C9 inhib)
O=C(NCC(c1cccnc1)N1CCN(c2ccccc2F)CC1)Oc1ccccc1 (stereo not drawn)	CYP2C19 inhib 77.5, CYP2C9 inhib 85.1
COc1ccc(N2CCN(C(CNC(=O)Oc3ccccc3)c3cccnc3)CC2)cc1 (stereo not drawn)	none
CC1CN=C(Nc2ccc(N(C)C)cc2)S1 (stereo not drawn)	CYP2C19 inhib 56
Cc1ccc2c(c1)CC1(CN2C)C(=O)NC(=O)N(c2ccc(C)c(C)c2)C1=O (stereo not drawn)	CYP2C19 inhib 53, CYP2C9 inhib 86
O=C1CN=C(c2ccccc2)c2ccccc2N1Cc1ccc(C(F)(F)F)cc1	none
CCOP(=S)(OCC)c1ccc(N(C)C)cc1	none
CC1(C)C2([N+](=O)[O-])CNCC1([N+](=O)[O-])CNC2	none (no result: CYP2C9 act, CYP2C19 inhib, CYP2C19 activ, CYP2C9 inhib)
COC(=O)C1=C(c2ccccc2)C[C@@H]2CC[C@H]1N2C(=O)NC1CCCCC1	none (no result: CYP2C9 act, CYP2C19 inhib, Pyk2 oligo antag, CYP2C19 activ, CYP2C9 inhib)
CCOc1ccc2[nH]c(=O)c(CN(CCO)C3(c4nnnn4C4CCCCC4)CCCCC3)cc2c1	none (no result: Cav3 T inh)
O=[N+]([O-])c1ccccc1CNCCc1ccc(F)cc1	CYP2C19 inhib 85.6
CCN(CC)P(=O)(NC(=O)C(Cl)(Cl)Cl)N(CC)CC.[Cl-].[Cl-].[Cl-].[Nd+3]	CYP2C9 inhib 90.3
CCOCC(=O)NC1CCSC1=O (stereo not drawn)	none
Cc1ccc(-n2nc(C)c(C3C(C#N)=C(N)Oc4c3c(=O)oc3ccccc43)c2Cl)cc1 (stereo not drawn)	CYP2C9 inhib 98 (no result: Pyk2 oligo antag, Cav3 T inh)
COCCOC(=O)c1c(C)oc2ccc(OC(=O)N(C)C)cc12	CYP2C19 inhib 63
Cn1c2ccccc2c2c(C(=O)N3CCC4(CC3)OCCO4)cn(C3CCCC3)c(=O)c21	CYP2C9 inhib 72.1
CCCCn1c(O)c(C(CC)=NCc2ccc(F)cc2)c(=O)[nH]c1=O	CYP2C9 inhib 71
CNCCc1ccc(OC)c(OC)c1	none (no result: CYP2C9 act, CYP2C19 inhib, Pyk2 oligo antag, CYP2C19 activ, CYP2C9 inhib)
COC(=O)C1=C(c2ccc(S(C)(=O)=O)cc2)C[C@@H]2CC[C@H]1N2C(=O)NCc1cccc2ccccc12	none (no result: CYP2C9 act, CYP2C19 inhib, Pyk2 oligo antag, CYP2C19 activ, CYP2C9 inhib)
O=C(c1cccn2c(=O)c3ccccc3nc12)N1CCC2(CC1)OCCO2	none
CC1(C)CN=C(Nc2ccc(F)c(F)c2)S1	CYP2C19 inhib 62 (no result: Pyk2 oligo antag)
CCCCn1c(C)c(C(=O)OCC)c2c(CN3CCOCC3)c(O)ccc21	none
COC(=O)[C@]12OC[C@]34C([C@@H](O)[C@@H]1O)[C@]1(C)CC(=O)C(O)=C(C)[C@@H]1C[C@H]3OC(=O)[C@H](O)[C@@H]24 (stereo partly drawn)	none (no result: CYP2C9 act, CYP2C19 inhib, Pyk2 oligo antag, CYP2C19 activ, CYP2C9 inhib)
CCOC(=O)c1c(C)n(Cc2ccco2)c2ccc(O)cc12	CYP2C19 inhib 55.5
CCOC(=O)c1c(C)n(Cc2ccccc2)c2ccc(OCC(O)CN3C(=O)CNC3=O)cc12 (stereo not drawn)	CYP2C19 inhib 68.5, CYP2C9 inhib 87.4
COc1cccc(C2(O)CCSCC2CN(C)C)c1 (stereo not drawn)	none (no result: CYP2C9 act, CYP2C19 inhib, CYP2C19 activ, Cav3 T inh, CYP2C9 inhib)
COC(=O)c1c(C)n(Cc2ccc3c(c2)OCO3)c2ccc(O)cc12	CYP2C19 inhib 81.6, Pyk2 oligo antag -4, CYP2C9 inhib 78.9
Cn1cc(CCC(=O)N2CCC3(CC2)OCCO3)c2ccccc21	CYP2C19 inhib 98.5
Cc1ccc(-n2c(-c3cccs3)nc3ccccc3c2=O)cc1	CYP2C9 inhib 57.9 (no result: Cav3 T inh)
CC12CN3CC(C)(CN(C1)C3c1cccs1)C2O (stereo not drawn)	CYP2C19 inhib 58.2
CCCCn1c(O)c(C=Nc2c(C)n(C)n(-c3ccccc3)c2=O)c(=O)[nH]c1=O	none
Cc1nc2cc(-c3ccc(Cl)cc3)nn2c(C)c1CCC(=O)N1CCC2(CC1)OCCO2	none (no result: CYP2C9 act, CYP2C19 inhib, CYP2C19 activ, Cav3 T inh, CYP2C9 inhib)
O=c1[nH]c(=O)n(CCC2=CCCCC2)c(O)c1C=NCCN1CCNCC1	none (no result: Cav3 T inh)
Fc1ccccc1N1CCN(Cc2c(F)cccc2F)CC1	CYP2C19 inhib 99.7, CYP2C9 inhib 63.4
CC[C@H]1CN2CC[C@@]3(C(=O)Nc4ccccc43)[C@@H]2C[C@@H]1/C(=C\OC)C(=O)OC	none (no result: CYP2C9 act, CYP2C19 inhib, Pyk2 oligo antag, CYP2C19 activ, CYP2C9 inhib)
FC(F)(F)c1ccc2c(c1)N(CCCN1CCN(CCCl)CC1)c1ccccc1S2	CYP2C19 inhib 50.4
O=C1CSC2(CN3CCC2CC3)N1 (stereo not drawn)	none (no result: Cav3 T inh)
CN(C)c1ccc(N=Cc2c(O)n(CCC3=CCCCC3)c(=O)[nH]c2=O)cc1	Pyk2 oligo antag -3.4
COC(=O)c1ccc(N2C(=O)CC(N3CCC(n4c(=O)[nH]c5ccccc54)CC3)C2=O)cc1 (stereo not drawn)	CYP2C19 inhib 59.8
Cn1cccc1CN1CCN(C(=O)COc2ccccc2)CC1	none
COc1ccc(CN2CCN(c3ccccc3F)CC2)cc1O	CYP2C19 inhib 74.5
CCC(=NCCCN(CC)CC)c1c(O)n(-c2ccccc2)c(=O)[nH]c1=O	none
CC(=NCc1ccc(F)cc1)c1c(O)n(C)c(=O)n(C)c1=O	none
Cc1cc(N2C(=O)CC(N3CCC(n4c(=O)[nH]c5ccccc54)CC3)C2=O)no1 (stereo not drawn)	none
OC1(c2cccnc2)CC2CCC(C1)N2Cc1nnnn1Cc1ccccc1 (stereo not drawn)	none
O=c1c(C=NCc2cccs2)c(O)n(C2CCCCC2)c(=O)n1C1CCCCC1	Cav3 T inh -4.4
Cn1c(=O)cc(SCC(=O)N2CCC3(CC2)OCCO3)c2ccccc21	CYP2C9 act 2.1
CCN(CC)CCN=Cc1c(O)n(CCc2ccccc2)c(=O)[nH]c1=O	none
CCCNS(=O)(=O)c1ccc(OCC(=O)N2CCN(Cc3ccccc3)CC2)cc1	CYP2C9 inhib 52
CN(Cc1ccccc1)Cc1ccccc1OC(=O)N(C)C	CYP2C19 inhib 54
